Assay results as given in PubChem BioAssay (Tox21).
Records with an inconclusive call do not appear. The source made the active and inactive calls. Unless noted, calls come from the whole dose curve; as a rule, active = well fitted curve in the direction sought with a large enough effect in the repeat runs; inconclusive = weak or mixed curves; inactive = no such curve, though single readings can be large; an effect the other way counts as inactive or inconclusive.

Columns and labels:
[1] = target: Peroxisome proliferator-activated receptor gamma (Homo sapiens) (UniProt P37231); assay: qHTS assay to identify small molecule antagonists of the peroxisome proliferator-activated receptor gamma (PPARg) signaling pathway (AID 743191; calls by dose curve; note: series mostly up to about 63 µM; nearly all actives have a fitted effect of over 30% in size)
In short: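 GeneBLAzer PPARg UAS-bla HEK293H cells, 5 h post-plating, exposed to compounds 17 h at 37C. LiveBLAzer B/G FRET substrate added for 1 h at room temperature; beta-lactamase reporter read by fluorescence intensity.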

[2] = qHTS assay to identify small molecule antagonists of the peroxisome proliferator-activated receptor gamma (PPARg) signaling pathway - cell viability counter screen (AID 743194); note: nearly all actives have a fitted effect of over 55% in size
In short: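 Cytotoxicity counter screen in PPARg-bla HEK293H cells, same wells as reporter assay. Compounds plus 50 nM rosiglitazone (final) for 17 h at 37 C, then viability read by CellTiter-Glo luminescence.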

[3] = qHTS assay for small molecule agonists of the antioxidant response element (ARE) signaling pathway (AID 743202; active = well fitted activation curve with a large enough effect in the signal ratio in the repeat runs, not every such curve was filed as active; the % refers to the signal ratio)
In short: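 HepG2 ARE-bla cells; 16 h treatment at 37 C; FRET-based beta-lactamase fluorescence read after 2 h substrate incubation at room temperature.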

[4] = qHTS assay for small molecule agonists of the antioxidant response element (ARE) signaling pathway - cell viability counter screen (AID 743203; calls by dose curve; note: nearly all actives have a fitted effect of over 55% in size)
In short: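 Viability counter screen: stably transfected ARE-bla HepG2 line, 16 hrs compound exposure at 37C/5% CO2, ATP-based CellTiter-Glo luminescence measured in the reporter wells.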

[5] = qHTS assay for small molecule activators of the heat shock response signaling pathway (AID 743210; active = well fitted activation curve with a large enough effect in the signal ratio in the repeat runs, with a control signal flat, not every such curve was filed as active; the % refers to the signal ratio;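 note: HeLa cells with beta-lactamase reporter driven by heat shock elements; series mostly up to about 63 µM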)
In short: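 Following overnight attachment, HSE-bla HeLa cells received test compounds for 5 h at 37 C; beta-lactamase activity was then detected via FRET substrate fluorescence.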

[6] = qHTS assay to identify small molecule agonists of the peroxisome proliferator-activated receptor delta (PPARd) signaling pathway - cell viability counter screen (AID 743211); note: nearly all actives have a fitted effect of over 55% in size
In short: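 PPARd-bla HEK293H cells (UAS-beta-lactamase reporter) were treated with compounds for 17 h at 37 C. Viability was then read in the same wells by CellTiter-Glo luminescence after 30 min at room temperature.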

[7] = qHTS assay to identify small molecule antagonists of the peroxisome proliferator-activated receptor delta (PPARd) signaling pathway - cell viability counter screen (AID 743213); note: nearly all actives have a fitted effect of over 50% in size
In short: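 Same-well viability: cells pre-incubated 5 h, dosed with compound plus 300 nM L165041, kept 17 h at 37 C, FRET substrate 2 h RT, then CellTiter-Glo 30 min RT and luminescence.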

[8] = target: Bile acid receptor (Homo sapiens) (UniProt Q96RI1); assay: qHTS assay to identify small molecule antagonists of the farnesoid-X-receptor (FXR) signaling pathway (AID 743217; active = well fitted inhibition curve with a large enough effect in the signal ratio in the repeat runs, not every such curve was filed as active; the % refers to the signal ratio)
In short: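 Screen of the Tox21 10K library in quantitative HTS format using FXR-UAS-bla HEK 293T reporter cells. Agonist chenodeoxycholic acid, 50 uM final, added with compounds; 16 h incubation at 37 °C; beta-lactamase FRET fluorescence measured.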

[9] = qHTS assay to identify small molecule agonists of the farnesoid-X-receptor (FXR) signaling pathway - cell viability counter screen (AID 743218); note: nearly all actives have a fitted effect of over 45% in size
In short: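 Viability of FXR-bla HEK 293T cells is measured by ATP-based CellTiter-Glo luminescence following 16 h compound treatment at 37 C and a prior 2 h room-temperature beta-lactamase substrate step.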

[10] = target: Bile acid receptor (Homo sapiens) (UniProt Q96RI1); assay: qHTS assay to identify small molecule agonists of the farnesoid-X-receptor (FXR) signaling pathway (AID 743220; active = well fitted activation curve with a large enough effect in the signal ratio in the repeat runs, not every such curve was filed as active; the % refers to the signal ratio)
In short: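 FXR-UAS-bla HEK 293T cells carrying a UAS-driven beta-lactamase reporter were plated for 5 h at 37C/5% CO2, then exposed to DMSO-dissolved Tox21 10K compounds for 16 h at 37C. A LiveBLAzer B/G FRET substrate was loaded for 2 h at room temperature before fluorescence reading.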

[11] = qHTS assay to identify small molecule antagonists of the farnesoid-X-receptor (FXR) signaling pathway - cell viability counter screen (AID 743221; active = well fitted cell-killing curve with a large enough effect in the repeat runs, not every such curve was filed as active; note: nearly all actives have a fitted effect of over 50% in size)
In short: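 FXR-UAS-bla HEK 293T cells were treated with test compounds plus chenodeoxycholic acid (50 uM final) for 16 h at 37 C. Cell viability in the same wells was then read as CellTiter-Glo luminescence after 30 min at room temperature.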

[12] = target: Vitamin D3 receptor (Homo sapiens) (UniProt P11473); assay: qHTS assay to identify small molecule agonists of the vitamin D receptor (VDR) signaling pathway (AID 743222; calls by dose curve)
In short: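 Fluorescence from cleaved LiveBLAzer B/G FRET substrate served as readout. VDR-bla cells had been treated 16 h at 37C with test compounds in DMSO, following a 4 h settling period, and substrate was loaded for 2 h at RT.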

[13] = target: Vitamin D3 receptor (Homo sapiens) (UniProt P11473); assay: qHTS assay to identify small molecule antagonists of the vitamin D receptor (VDR) signaling pathway (AID 743223; active = well fitted inhibition curve with a large enough effect in the signal ratio in the repeat runs, not every such curve was filed as active; the % refers to the signal ratio)
In short: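 VDR-bla cells were plated, incubated 4 h at 37C, then given compound and 1alpha,25-dihydroxyvitamin D3 (3 nM final). After 16 h at 37C, LiveBLAzer B/G FRET substrate was added for 2 h at room temperature and fluorescence read.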

[14] = qHTS assay to identify small molecule agonists of the vitamin D receptor (VDR) signaling pathway - cell viability counter screen (AID 743224); note: series mostly up to about 63 µM; nearly all actives have a fitted effect of over 50% in size
In short: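 Compounds were pin-transferred onto VDR-bla cells plated 4 h earlier; following 16 h incubation at 37C, cell viability was quantified by CellTiter-Glo luminescence after 30 min at room temperature.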

[15] = qHTS assay for small molecule activators of the heat shock response signaling pathway - cell viability counter screen (AID 743209); note: nearly all actives have a fitted effect of over 50% in size
In short: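 Viability of HSE-bla HeLa cells is measured with CellTiter-Glo in the wells already used for the reporter read. Compound exposure lasts 5 h at 37 C, and luminescence is read after 30 min at room temperature.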

[16] = target: Peroxisome proliferator-activated receptor delta (Homo sapiens) (UniProt Q03181); assay: qHTS assay to identify small molecule agonists of the peroxisome proliferator-activated receptor delta (PPARd) signaling pathway (AID 743212; calls by dose curve)
In short: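 Tox21 library screened in GeneBLAzer PPARd UAS-bla HEK293H cells. After compound treatment at 37 C, a FRET-based beta-lactamase substrate was applied for 2 h and fluorescence recorded.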

[17] = target: Peroxisome proliferator-activated receptor delta (Homo sapiens) (UniProt Q03181); assay: qHTS assay to identify small molecule antagonists of the peroxisome proliferator-activated receptor delta (PPARd) signaling pathway (AID 743215; active = well fitted inhibition curve with a large enough effect in the signal ratio in the repeat runs, not every such curve was filed as active; the % refers to the signal ratio;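 note: cells stimulated with agonist L165041 at 300 nM final during compound exposure; series mostly up to about 62 µM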)
In short: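 Plated HEK293H PPARd-bla cells rested 5 h at 37 C and 5% CO2. Compound, then agonist L165041 at 300 nM final, was added; 17 h at 37 C followed. Substrate loading, 2 h room temperature, fluorescence measured.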

[18] = qHTS assay to identify small molecule that activate the aryl hydrocarbon receptor (AhR) signaling pathway - cell viability counter screen (AID 743086);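 note: HepG2 liver cells carrying the AhR DRE luciferase reporter; series mostly up to about 70 µM; nearly all actives have a fitted effect of over 45% in size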
In short: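 HepG2-AhR-luc (HG2L7.5c1) cells, 4000/well, treated 24 h at 37 C with compound; viability measured as CellTiter-Fluor fluorescence after 30 min in the same wells as the luciferase read.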

[19] = target: Peroxisome proliferator-activated receptor gamma (Homo sapiens) (UniProt P37231); assay: qHTS assay to identify small molecule agonists of the peroxisome proliferator-activated receptor gamma (PPARg) signaling pathway (AID 743094; active = well fitted activation curve with a large enough effect in the signal ratio in the repeat runs, not every such curve was filed as active; the % refers to the signal ratio)
In short: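 Reporter activation was scored by fluorescence of cleaved LiveBLAzer B/G substrate (1 h, room temperature) in PPARg-bla HEK293H cells previously treated 17 h at 37C with DMSO-dissolved compounds.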

Measured: Potency

Chain of Bile acid receptor (Homo sapiens) (Q96RI1 whole entry, looked up): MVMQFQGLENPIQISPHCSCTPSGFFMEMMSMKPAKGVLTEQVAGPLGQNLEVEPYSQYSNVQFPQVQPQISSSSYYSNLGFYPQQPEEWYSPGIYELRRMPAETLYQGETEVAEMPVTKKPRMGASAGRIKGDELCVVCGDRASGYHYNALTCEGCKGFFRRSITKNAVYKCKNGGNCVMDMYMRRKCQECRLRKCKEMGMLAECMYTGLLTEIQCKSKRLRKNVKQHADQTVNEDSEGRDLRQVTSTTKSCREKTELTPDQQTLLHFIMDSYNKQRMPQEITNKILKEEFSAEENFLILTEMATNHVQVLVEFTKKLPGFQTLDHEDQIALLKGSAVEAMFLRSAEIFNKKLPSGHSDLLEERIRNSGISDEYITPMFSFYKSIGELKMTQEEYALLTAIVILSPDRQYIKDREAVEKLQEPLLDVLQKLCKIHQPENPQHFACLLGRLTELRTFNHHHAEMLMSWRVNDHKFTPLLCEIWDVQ
Chain of Peroxisome proliferator-activated receptor gamma (Homo sapiens) (P37231 whole entry, looked up): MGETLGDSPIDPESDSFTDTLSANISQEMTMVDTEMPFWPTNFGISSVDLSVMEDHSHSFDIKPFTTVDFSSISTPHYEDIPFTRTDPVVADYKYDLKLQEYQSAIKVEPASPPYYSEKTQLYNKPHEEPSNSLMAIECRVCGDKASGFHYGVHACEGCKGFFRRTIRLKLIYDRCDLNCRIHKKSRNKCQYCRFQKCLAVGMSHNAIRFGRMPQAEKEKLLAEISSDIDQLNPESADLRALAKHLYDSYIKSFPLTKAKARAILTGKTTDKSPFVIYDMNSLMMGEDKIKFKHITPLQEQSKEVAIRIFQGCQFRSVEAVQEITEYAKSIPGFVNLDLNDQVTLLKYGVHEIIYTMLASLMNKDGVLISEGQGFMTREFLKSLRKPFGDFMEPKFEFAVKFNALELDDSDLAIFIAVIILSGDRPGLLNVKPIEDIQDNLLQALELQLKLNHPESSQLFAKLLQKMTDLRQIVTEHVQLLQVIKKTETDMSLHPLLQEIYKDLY
Chain of Peroxisome proliferator-activated receptor delta (Homo sapiens) (Q03181 whole entry, looked up): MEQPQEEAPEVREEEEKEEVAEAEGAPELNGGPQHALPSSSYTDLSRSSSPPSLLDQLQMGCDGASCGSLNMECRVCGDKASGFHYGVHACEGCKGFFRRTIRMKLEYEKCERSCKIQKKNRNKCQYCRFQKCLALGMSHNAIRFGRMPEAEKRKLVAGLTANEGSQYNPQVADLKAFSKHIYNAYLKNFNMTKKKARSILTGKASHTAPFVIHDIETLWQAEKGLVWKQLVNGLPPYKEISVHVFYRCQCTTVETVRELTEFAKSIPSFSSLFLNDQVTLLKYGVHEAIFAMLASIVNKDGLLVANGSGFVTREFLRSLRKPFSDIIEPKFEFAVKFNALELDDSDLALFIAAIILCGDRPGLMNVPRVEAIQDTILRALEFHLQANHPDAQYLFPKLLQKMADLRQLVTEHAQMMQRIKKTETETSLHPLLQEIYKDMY
Chain of Vitamin D3 receptor (Homo sapiens) (P11473 whole entry, looked up): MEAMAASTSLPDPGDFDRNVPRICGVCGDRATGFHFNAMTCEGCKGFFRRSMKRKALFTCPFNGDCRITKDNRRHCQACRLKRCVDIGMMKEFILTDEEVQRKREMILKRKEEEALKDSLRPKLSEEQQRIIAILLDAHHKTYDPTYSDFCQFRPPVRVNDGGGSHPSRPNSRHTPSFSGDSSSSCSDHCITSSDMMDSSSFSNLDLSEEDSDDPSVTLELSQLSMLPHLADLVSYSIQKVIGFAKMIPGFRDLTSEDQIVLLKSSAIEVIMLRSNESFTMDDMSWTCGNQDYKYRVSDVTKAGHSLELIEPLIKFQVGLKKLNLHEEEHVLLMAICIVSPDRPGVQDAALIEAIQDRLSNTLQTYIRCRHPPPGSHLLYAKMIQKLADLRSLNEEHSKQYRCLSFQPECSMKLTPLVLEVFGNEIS

CC(=O)/C=C/C=C1/C2CCC(C2)C1(C)C (stereo not given)
not listed: [15] | [16] | [17] | [18] | [19]
inactive: all other assays above

CC(=O)c1ccc(O)c(C(N)=O)c1
not listed: [2] | [13] | [14] | [18] | [19]
inactive: all other assays above

Cc1ccc(OC(=O)CC(C)C)cc1
not listed: [1] | [2] | [5] | [11] | [12] | [13] | [14] | [17]
inactive: all other assays above

CCCCCCCOC(C)=O
not listed: [1] | [2] | [5] | [8] | [9] | [10] | [12] | [13]
inactive: all other assays above

CCOC(=O)CN1CCCC1=O
not listed: [1] | [6] | [8] | [10] | [13] | [16] | [18] | [19]
inactive: all other assays above

COC(=O)c1cc(Cl)c(NC(C)=O)cc1OC
not listed: [18] | [19]
inactive: all other assays above

CC(C)c1cc(C(C)C)cc(C(C)C)c1
not listed: [1] | [2] | [8] | [10] | [15]
inactive: all other assays above

COc1cc(S(N)(=O)=O)cc(C(=O)O)c1OC
not listed: [5] | [8] | [10] | [12] | [18] | [19]
inactive: all other assays above

CC(=O)c1ccc2ccc3ccccc3c2c1
not listed: [2] | [5] | [12] | [17] | [19]
inactive: all other assays above

N#Cc1cc(NC(=O)C(=O)O)c(Cl)c(NC(=O)C(=O)O)c1
not listed: [5] | [6] | [8] | [10] | [12] | [13] | [18] | [19]
inactive: all other assays above
